Reference: article PMC5540273 (PLoS ONE, 2017)

Columns and labels:
Conditions in all cases: concentration: 1 μM, replicates: in singlicate; n = 1
[1] = system: AAK1
[2] = system: ABL1-nonphosphorylated
[3] = system: ABL1-phosphorylated
[4] = system: ABL2
[5] = system: ACVR1B
[6] = system: ACVR1
[7] = system: ACVR2A
[8] = system: ACVR2B
[9] = system: ACVRL1
[10] = system: T1, ADCK3
T1 construct: gene CABC1

[11] = system: ADCK4
[12] = system: AKT1
[13] = system: AKT2
[14] = system: AKT3
[15] = system: ALK
[16] = system: T2, AMPK-alpha1
T2 construct: gene PRKAA1

[17] = system: T3, AMPK-alpha2
T3 construct: gene PRKAA2

[18] = system: ANKK1
[19] = system: T4, ARK5
T4 construct: gene NUAK1

[20] = system: T5, ASK1
T5 construct: gene MAP3K5
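Note: KINOMEscan kinase panel screen.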

| SMILES | %Inh [1] [%] | %Inh [2] [%] | %Inh [3] [%] | %Inh [4] [%] | %Inh [5] [%] | %Inh [6] [%] | %Inh [7] [%] | %Inh [8] [%] | %Inh [9] [%] | %Inh [10] [%] | %Inh [11] [%] | %Inh [12] [%] | %Inh [13] [%] | %Inh [14] [%] | %Inh [15] [%] | %Inh [16] [%] | %Inh [17] [%] | %Inh [18] [%] | %Inh [19] [%] | %Inh [20] [%] |
| --- | --- | --- | --- | --- | --- | --- | --- | --- | --- | --- | --- | --- | --- | --- | --- | --- | --- | --- | --- | --- |
| Nc1n[nH]c2cnc(-c3ccccc3)cc12 [SB-642124] | 37 | 0 | 0 | 16 | 0 | 41 | 0 | 13 | 0 | 19 | 24 | 0 | 8 | 0 | 30 | 0 | 30 | 23 | 0 | 6 |
| NCCCC(NC(=O)c1cc(Br)c(-c2ccnc3[nH]ccc23)s1)c1ccccc1.O=C(O)C(F)(F)F.O=C(O)C(F)(F)F (centres unmarked) [GSK1287544] | 55 | 0 | 0 | 23 | 0 | 0 | 0 | 0 | 0 | 20 | 38 | 89 | 52 | 91.8 | 32 | 17 | 35 | 0 | 54 | 0 |
| CCn1c(-c2nonc2N)nc2c(C#CC(C)(C)O)nc(OC[C@H](N)c3ccccc3)cc21 [GSK943949] | 0 | 0 | 0 | 0 | 0 | 0 | 0 | 0 | 0 | 0 | 0 | 95.8 | 98.8 | 95.8 | 19 | 0 | 3 | 0 | 18 | 0 |
| COCCOCCOc1cc2ncc3c4ccc(C#N)cc4[nH]c3c2cc1OC | 92.1 | 70 | 53 | 2 | 0 | 0 | 6 | 0 | 0 | 29 | 0 | 5 | 0 | 0 | 0 | 30 | 1 | 63 | 12 | 6 |
| C[C@@H](Oc1cc(-n2cnc3cc(-c4ccnc(NCCS(C)(=O)=O)c4)ccc32)sc1C(N)=O)c1ccccc1Cl [GSK907232] | 73 | 0 | 0 | 30 | 0 | 10 | 0 | 3 | 0 | 25 | 10 | 0 | 16 | 0 | 18 | 0 | 0 | 0 | 84 | 0 |
| CN(C)S(=O)(=O)c1cc(-c2ccc3nccc(-c4cccc(S(N)(=O)=O)c4)c3c2)cnc1N [GSK1669921] | 26 | 0 | 0 | 17 | 0 | 88 | 0 | 0 | 0 | 16 | 0 | 0 | 5 | 0 | 30 | 3 | 0 | 5 | 11 | 0 |
| O=C(Nc1ccccc1F)NC1CCN(c2ccnc(Nc3ccc(F)cc3)n2)CC1 [GSK1379800] | 17 | 0 | 0 | 12 | 0 | 6 | 0 | 0 | 0 | 1 | 64 | 0 | 11 | 0 | 17 | 14 | 0 | 1 | 0 | 4 |
| Nc1ncc(-c2ccc3nccc(-c4ccncc4)c3c2)cc1S(=O)(=O)N1CCOCC1 [GSK1627798] | 18 | 0 | 0 | 13 | 0 | 0 | 0 | 0 | 0 | 49 | 24 | 0 | 12 | 0 | 30 | 0 | 0 | 5 | 0 | 0 |
| O=c1[nH]cc(-c2ccc(N3CCOCC3)cc2)c2sc(-c3cn[nH]c3)cc12 [GSK2276055] | 23 | 0 | 0 | 0 | 0 | 0 | 2 | 0 | 0 | 0 | 0 | 0 | 16 | 0 | 4 | 0 | 0 | 21 | 18 | 0 |
| COc1ccc(Nc2nccc(NCCNC(=O)c3cc4ccccc4s3)n2)cc1 [GSK1379896] | 7 | 0 | 0 | 9 | 0 | 0 | 0 | 0 | 0 | 10 | 29 | 0 | 0 | 0 | 6 | 0 | 0 | 6 | 3 | 0 |
